Data on 13 compounds can be found in PubChem BioAssay (NCI).

Molecules are shown by their SMILES. About 83,000 compounds went through this panel and 20% of them were active in at least one assay; those are over-represented in the sample as a whole.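 A percent growth of 40 corresponds to 60% growth inhibition; 0 means no net growth; -100 means all cells died. Active threshold: below 10.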 A number with no mark means an inactive call. The source made the active and inactive calls.

Experiment in all cases: NCI-60 one-dose screen, 48 h (100 = growth as untreated, 0 = no growth, -100 = all killed)
In one experiment the test system is DU-145 prostate. Conditions: 10 µM unless noted.
Another experiment has as its system K-562 leukemia. To be noted: 10 µM unless noted.
In another experiment the test system is MALME-3M melanoma. Conditions: 10 µM unless noted.
The next experiment concerns MDA-MB-231 breast. Conditions: 10 µM unless noted.
The test system of the next experiment is RXF 393 renal. To be noted: 10 µM unless noted.
The next experiment relates to SF-268 CNS. Conditions: 10 µM unless noted.
Another experiment relates to SF-295 CNS. Conditions: 10 µM unless noted.
Another experiment relates to SF-539 CNS. Conditions: 10 µM unless noted.
For a further experiment, the system named is UACC-257 melanoma. Conditions: 10 µM.
The next experiment has as its system M14 melanoma. Conditions: 10 µM unless noted.

For `CCOc1c(C#N)c(Nc2ccc(S(N)(=O)=O)cc2)c(C#N)c2nnc(C)n12`, the growth with DU-145 prostate was 109%; in the experiment on K-562 leukemia, 110%; in the experiment with MALME-3M melanoma it was 99.1%; with MDA-MB-231 breast, 90.6%; in the experiment with RXF 393 renal, 132%; with SF-268 CNS, 99%. Moreover, the growth with SF-295 CNS was 105%; with SF-539 CNS, 97.2%; in the experiment with UACC-257 melanoma, 104%; in the experiment on M14 melanoma, 100%.

For the compound `CCOc1ccc2nc(NC(=O)Nc3ccccc3C)sc2c1`, the growth in the experiment on DU-145 prostate was 70.3%; in the experiment with K-562 leukemia it was 14.6%; in the experiment with MALME-3M melanoma, 48.6%; with MDA-MB-231 breast, 71.2%; with RXF 393 renal, 49.5%; in the experiment with SF-268 CNS, 78.6%. In addition, the growth is 35.2% in the experiment with SF-295 CNS, 57.1% in the experiment with SF-539 CNS, 68.4% with UACC-257 melanoma and 23.4% in the experiment with M14 melanoma.

Regarding `O=C(CCCCCCN1CC(=O)N2[C@@H](c3ccccc3)c3[nH]c4ccccc4c3C[C@H]2C1=O)NO`, the growth is 58.3% in the experiment with DU-145 prostate; 26.3% with K-562 leukemia; 21.8% in the experiment with MALME-3M melanoma; 70.1% in the experiment with MDA-MB-231 breast; 76.6% in the experiment with RXF 393 renal; 82.1% in the experiment on SF-268 CNS. Besides, the growth in the experiment on SF-295 CNS is 57.4%; with SF-539 CNS it was 62.5%; with UACC-257 melanoma, 45.7%; in the experiment with M14 melanoma, 49.9%.

For the compound `COc1ccc2c(c1)oc1c3[nH]c4ccccc4c3c3c(c21)C(=O)N(O)C3=O`, the growth is 38.2% in the experiment on DU-145 prostate; 31.2% with K-562 leukemia; 64.4% with MALME-3M melanoma; 82.9% with MDA-MB-231 breast; 31.9% in the experiment on RXF 393 renal; 33.5% in the experiment with SF-268 CNS. The growth with SF-295 CNS was 29.7%; with SF-539 CNS it was 28.9%; in the experiment on UACC-257 melanoma, 78.8%; in the experiment on M14 melanoma it was 29.9%.

Take `CCC(=O)Nc1ccc(-c2nc(-c3cccc(O)c3)c(-c3ccnc(Br)c3)[nH]2)cc1`: the growth is 56% in the experiment with DU-145 prostate; 32.8% in the experiment with K-562 leukemia; 59.8% in the experiment with MALME-3M melanoma; 71.8% with MDA-MB-231 breast; -4.84% (active) with RXF 393 renal; 82.1% with SF-268 CNS. Further, the growth with SF-295 CNS is 45.8%; in the experiment with SF-539 CNS, 57.1%; in the experiment with UACC-257 melanoma, 64.1%; with M14 melanoma, 66.7%.

For `CN(c1ccc(Br)cc1)S(=O)(=O)c1ccc(-c2cnc(C3CC3)o2)cc1`, the growth with DU-145 prostate was 26.2%; in the experiment on K-562 leukemia, 7.96% (active); in the experiment on MALME-3M melanoma it was 63.8%; with MDA-MB-231 breast, 29.9%; in the experiment on RXF 393 renal, 6.23% (active); with SF-268 CNS it was 65.9%. The growth is -0.0962% (active) in the experiment with SF-295 CNS, 1.56% (active) in the experiment on SF-539 CNS, 67.3% in the experiment on UACC-257 melanoma and 8.2% (active) in the experiment on M14 melanoma.

As to `COc1ccc(N2CCN(C(=O)CSc3ccc(-c4nc5cc(C)c(C)cc5[nH]4)cn3)CC2)cc1`, the growth in the experiment with DU-145 prostate was 93.1%; with K-562 leukemia it was 35.3%; in the experiment with MALME-3M melanoma, 69.9%; with MDA-MB-231 breast, 85.6%; with RXF 393 renal it was 93.6%; with SF-268 CNS it was 99.3%. Moreover, the growth in the experiment on SF-295 CNS was 50.2%; in the experiment on SF-539 CNS, 84%; with UACC-257 melanoma it was 52.1%; in the experiment with M14 melanoma it was 53.9%.

In the case of `N/C(=N\c1nc2c(Cl)cccc2s1)C(Cl)(Cl)Cl`, the growth was 3.92% (active) in the experiment on DU-145 prostate; 91.3% in the experiment on K-562 leukemia; 104% in the experiment on MALME-3M melanoma; 76.1% with MDA-MB-231 breast; 55.2% in the experiment on RXF 393 renal; 81% in the experiment with SF-268 CNS. Moreover, the growth in the experiment on SF-295 CNS is 20.1%; with SF-539 CNS it was 71.1%; with UACC-257 melanoma, 90.7%; in the experiment with M14 melanoma, 97.7%.

In the case of `C#C[C@]1(O)CC[C@H]2[C@@H]3CC=C4c5sc(Nc6ccc(OC)nc6)nc5CC[C@]4(C)[C@H]3CC[C@@]21C`, the growth in the experiment with DU-145 prostate was 24.8%; with K-562 leukemia it was 6.1% (active); in the experiment with MALME-3M melanoma, 55.2%; with MDA-MB-231 breast, 64.8%; in the experiment on RXF 393 renal, -15.7% (active); with SF-268 CNS, 45.9%. The growth with SF-295 CNS was -29.7% (active); in the experiment with SF-539 CNS, 13.9%; in the experiment on UACC-257 melanoma it was 89%; with M14 melanoma it was 59%.

For the compound `C#C[C@]1(O)CC[C@H]2[C@@H]3CC=C4c5sc(Nc6cc(Cl)ccn6)nc5CC[C@]4(C)[C@H]3CC[C@@]21C`, the growth is 42.5% with DU-145 prostate; 7.33% (active) in the experiment on K-562 leukemia; -21.9% (active) with MALME-3M melanoma; 32.6% with MDA-MB-231 breast; -52.8% (active) in the experiment on RXF 393 renal; 10.7% with SF-268 CNS. In addition, the growth with SF-295 CNS is -68.7% (active); in the experiment on SF-539 CNS, -53.2% (active); in the experiment with UACC-257 melanoma, -35.3% (active); in the experiment with M14 melanoma, -51.8% (active).

On to `CCOC(=O)/C(F)=C/C1CC1C1CCCCC1` (stereo not given), for which the growth was 105% with DU-145 prostate; 117% in the experiment on K-562 leukemia; 97.9% with MALME-3M melanoma; 98.6% in the experiment on MDA-MB-231 breast; 108% in the experiment on RXF 393 renal; 102% in the experiment on SF-268 CNS. The growth with SF-295 CNS is 103%; in the experiment on SF-539 CNS, 94.3%; with UACC-257 melanoma, 120%; in the experiment with M14 melanoma, 98.9%.

With `NS(=O)(=O)c1ccc(Nc2nc(N/N=C/c3ccc([N+](=O)[O-])cc3)nc(Nc3ccccc3)n2)cc1`, the growth was 43.6% in the experiment with DU-145 prostate; 20.3% with K-562 leukemia; 36.9% in the experiment with MALME-3M melanoma; 45.8% with MDA-MB-231 breast; -5.96% (active) in the experiment with RXF 393 renal; 26.9% with SF-268 CNS. Also, the growth was 57.1% in the experiment with SF-295 CNS, -36.3% (active) in the experiment on SF-539 CNS, 82.5% in the experiment with UACC-257 melanoma and 13.3% with M14 melanoma.

In the case of `O=S(=O)(Nc1ccc(I)c(Cl)c1)c1ccc(-c2cnc(C3CC3)o2)cc1`, the growth was 19.5% with DU-145 prostate; 9.83% (active) with K-562 leukemia; 49.4% in the experiment on MALME-3M melanoma; 44.8% in the experiment with MDA-MB-231 breast; 2.46% (active) in the experiment with RXF 393 renal; 59.4% in the experiment on SF-268 CNS. The growth in the experiment on SF-295 CNS is 12.2%; in the experiment on SF-539 CNS it was 10.9%; with UACC-257 melanoma it was 69.9%; with M14 melanoma it was 20.9%.
